Sampled rows, rich in hits. Any-hit rate of the full collection: about 3%.
GDH-TPI counter: inhibits GDH-TPI coupling enzymes, artifact for Mtb FBA screen. actives 1.2% (n = 360,000). inhibition, % at 4.8 µM. GDH-TPI coupled enzyme counterscreen, NADH absorbance; in the data active = inhibition above about 30%;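 note: 0% = DMSO wells and 100% = wells lacking the enzyme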
FBA Mtb inh: inhibitors of M. tuberculosis fructose-bisphosphate aldolase; P9WQA3; purified M. tuberculosis FBA, fluorescence read-out; AID 588726; inhibition, % at 1 µM; actives 2.3% (n = 360,000); in the data active = inhibition above about 27%;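 note: 0% = vehicle and 100% = reference inhibitor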
Target sequence (P9WQA3 whole entry, looked up): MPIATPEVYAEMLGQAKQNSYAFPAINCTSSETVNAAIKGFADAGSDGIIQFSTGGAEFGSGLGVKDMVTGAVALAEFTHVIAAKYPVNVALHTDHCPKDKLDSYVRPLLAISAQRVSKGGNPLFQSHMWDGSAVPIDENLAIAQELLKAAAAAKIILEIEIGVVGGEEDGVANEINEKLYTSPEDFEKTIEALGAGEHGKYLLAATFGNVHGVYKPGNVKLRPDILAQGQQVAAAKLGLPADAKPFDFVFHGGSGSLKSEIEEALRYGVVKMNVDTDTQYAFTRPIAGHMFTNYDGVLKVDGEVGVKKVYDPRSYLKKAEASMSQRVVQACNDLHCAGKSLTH
Mtb BioA inh: blocks M. tuberculosis BioA enzyme activity; actives 0.096% (n = 360,000); purified M. tuberculosis BioA enzyme, plate reader; inhibition, % at 9.99 µM; AID 602481; in the data active = inhibition above about 40%
FadD28 FP inh: inhibitors of Mycobacterium tuberculosis FadD28 bisubstrate binding; inhibition, % at 12.5 µM; actives 0.22% (n = 360,000); FadD28 bisubstrate probe binding, fluorescence polarization; in the data active = inhibition above about 8.5%, passing the limit was not always enough
Rv3671c protease: inhibitors of M. tuberculosis serine protease Rv3671c; inhibition, % at 5.96 µM; actives 0.048% (n = 320,000); P9WHR9; in the data active = inhibition above about 38%;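 note: extracellular domain of Rv3671c used as enzyme; 0% = enzyme with DMSO and 100% = no enzyme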
Active calls of the source: *; / = not tested or not shown; + = active, no number; ! = repeats disagree.

SMILES	GDH-TPI counter	FBA Mtb inh	Mtb BioA inh	FadD28 FP inh	Rv3671c protease
O=C(Cc1nc2ccccc2[nH]1)c1ccc(Br)cc1	31.6*	2.4	/	-0.1	2.2
O=C(O)Cn1cc(C(=O)c2ccco2)c2ccccc21	32.4*	-4.3	3.3	-3.2	-21.2
O=C(N/N=C/c1ccc(O)cc1)c1ccc(NC(=O)c2ccccc2Br)cc1	42.5*	-4.2	-0.3	1.1	-10.8
Cc1ccc(-c2ccc([C@@H]3[C@H](CO)N4CCCCN(C(=O)c5ccc(F)cc5)C[C@@H]34)cc2)cc1	/	/	-0.9	/	/
Cc1ccccc1C(=O)Nc1ccc(C(=O)N/N=C/c2ccc(O)cc2)cc1	33.8*	3.6	-0.8	-1.3	-6.7
COCCNC(=O)c1c(N)n(-c2ccccc2)c2nc3ccccc3nc12	17.7	148.4*	0.5	0.5	-20.9
COc1cc2cc(C)c(SCC(=O)N3CCN(C(=O)c4ccco4)CC3)nc2cc1OC	44.3*	10.4	-0.8	-2.6	-1.0
Cc1ccc2nc(-c3ccc(NC(=O)COCC(=O)O)cc3)sc2c1	24.5	136.4*	0.8	-8.2	-3.1
COc1cc(OC)cc(C(=O)N2CCN(C3CCCCC3)CC2)c1	8.6	0.1	-0.4	-0.5	0.7
COc1ccccc1NC(=O)N[C@@H]1CC[C@@H](CCNS(=O)(=O)c2ccc(F)cc2)O[C@@H]1CO	/	/	-0.6	/	/
CC[C@@H](CO)NC(=O)[C@@H]1C=C2c3cccc4[nH]cc(c34)C[C@H]2N(C)C1	-6.3	128.4*	-5.8	-2.1	/
COc1cc(/C=C2\S/C(=N/S(=O)(=O)c3ccccc3)NC2=O)c([N+](=O)[O-])cc1OC	43.4*	-1.6	0.4	4.7	3.2
CCOC(=O)Cn1nc(C)n(-c2ccccc2)c1=O	9.7	0.5	-2.0	-0.5	-7.2
CC(C)NC(=O)N(C)C[C@H]1OCCCC[C@H](C)Oc2ccc(NC(=O)Cc3ccccc3)cc2C(=O)N([C@@H](C)CO)C[C@@H]1C	/	/	1.7	/	/
C[C@@H]1CN([C@@H](C)CO)C(=O)c2cc(NC(=O)CCCN(C)C)ccc2O[C@H]1CN(C)C(=O)Nc1ccc(F)cc1	/	/	0.2	/	/
CSc1ccc(/C=N/NC(=O)c2ccc(C)c(C)c2)cc1	24.1	0.7	1.1	-1.8	-4.8
C[C@@H]1CCCCO[C@H](CN(C)Cc2ccc3c(c2)OCO3)[C@H](C)CN([C@@H](C)CO)C(=O)c2cc(NC(=O)c3ccncc3)ccc2O1	/	/	0.6	/	/
COCC(=O)N1C[C@@H](C)[C@H](OC)CN(C)C(=O)c2ccc(NC(=O)C3CCC3)cc2OC[C@H]1C	/	/	-0.7	/	/
O=C(N/N=C/c1cccc2ccccc12)c1ccc(CN2CCOCC2)cc1	41.4*	6.4	-4.0	-0.3	-4.1
Cc1nc(CC(=O)c2ccc(O)c(C)c2O)cs1	59.3*	-0.6	0.8	-1.1	-11.8
CCOc1cc(C2Nc3ccccc3C(=O)N2c2ccccc2OC)ccc1O (stereo unspecified)	7.5	24.3	7.5	-4.3	-1.2
Cc1ccc(NC(=O)c2ccc3snnc3c2)cc1C	3.4	-1.7	-0.5	-3.6	-8.6
Cc1noc(C)c1S(=O)(=O)Nc1ccc2c(c1)C(=O)N([C@H](C)CO)C[C@@H](C)[C@H](CN(C)C(=O)Nc1cccc3ccccc13)OCCCC[C@@H](C)O2	/	/	-1.6	/	/
CCCC(=O)Nc1ccc2c(c1)c1ccccc1n2CC	9.2	3.4	/	0.7	5.5
O=c1cc(C(F)(F)F)[nH]c2c(C(F)(F)F)cccc12	24.2	+	-1.5	-7.8	4.1
SMILES	GDH-TPI counter	FBA Mtb inh	Mtb BioA inh	FadD28 FP inh	Rv3671c protease
CCC(Oc1ccccc1)C(=O)NC1C(=O)N2C1SC(C)(C)C2C(=O)O (stereo unspecified)	1.9	-0.3	/	-1.2	0.7
COC(=O)c1cccc(NS(=O)(=O)c2ccc(NC(C)=O)cc2)c1C	-8.0	1.3	-0.9	-3.4	-5.9
Cc1nc(CCNC(=O)CC2C(=O)NCCN2Cc2ccccc2)nc2c1CCC2 (stereo unspecified)	9.6	3.5	-0.6	-0.8	/
Cc1ccc(Cn2ccc(-c3cnc(-c4ccccc4)s3)n2)cc1	25.7	52.4*	-0.5	-0.2	-7.5
COc1ccc(-c2cc3cc(OC)c(OC)cc3cn2)cc1OC	12.2	-1.1	/	-2.8	-3.5
CO[C@H]1CN(C)C(=O)c2cc(NC(=O)C3CCOCC3)ccc2OC[C@H](C)NC[C@H]1C	/	/	-0.9	/	/
Cc1cc(C(=O)N/N=C/c2c(C)n(C)c3ccccc23)n[nH]1	56.8*	0.1	-0.6	-0.3	-4.2
CC(=O)c1ccc(N/N=C(/C(N)=O)C2=NC(C)(C)Cc3ccccc32)cc1	34.6*	-2.7	0.7	-2.8	-4.9
C[C@H]1CN([C@@H](C)CO)C(=O)c2ccccc2-c2ccccc2CO[C@@H]1CN(C)C(=O)[C@H]1CCCN1C	/	/	2.8	/	/
CCN1C(=O)S/C(=C/c2ccsc2)C1=O	38.8*	-1.7	0.0	-0.5	-4.9
C[C@@H]1CN([C@H](C)CO)C(=O)c2cc(-c3ccc(F)cc3)cnc2O[C@H]1CN(C)Cc1cncnc1	/	/	-2.4	/	/
Cc1cc(C)n(C(=O)c2cc3sccc3[nH]2)n1	32.6*	-0.3	-0.4	-1.2	-5.4
O=Cc1ccc(-c2cccs2)s1	27.6	+	/	-0.5	/
CCCNC(=O)C[C@H]1CC[C@@H]2[C@@H](COc3ccc(NC(=O)c4cccs4)cc3C(=O)N2C)O1	/	/	3.1	/	/
Nc1ccc(C(=O)N/N=C\c2ccc(OC(=O)c3ccccc3Cl)cc2)cc1	14.6	-0.9	-1.9	-3.3	4.2
Oc1ccc(N=Cc2ccc(-c3cccs3)s2)cc1	34.9*	+	0.7	1.6	-10.1
Cc1nc(SCc2ccccc2)c([N+](=O)[O-])[nH]1	5.2	-6.4	/	1.2	3.2
Fc1ccc(Cn2ccc(-c3cnc(-c4ccccc4)s3)n2)cc1	12.2	141.9*	/	-5.2	-8.0
CNC[C@H]1OCCCC[C@@H](C)Oc2ccc(NC(=O)c3ccccc3)cc2C(=O)N([C@H](C)CO)C[C@@H]1C	/	/	-0.2	/	/
COCc1cc(=O)n2c([nH]c3ccccc32)c1C#N	19.2	+	/	0.1	1.9
CCn1c(N)nc2ccccc21	-5.8	1.8	0.6	-3.0	2.1
COc1ccc(-c2cc(=O)c3cc(OC)ccc3[nH]2)cc1	3.4	75.8*	-0.7	-1.2	1.9
Cc1ccc(-n2c3c(cc(C(=O)NCCCN4CCOCC4)c2=O)C(=O)CC(C)(C)C3)cc1	6.9	5.6	1.0	0.6	-0.5
CCOC(=O)N1CCc2c(sc3c2C(=O)NC(c2ccccc2)N3)C1 (stereo unspecified)	12.3	58.4*	-1.7	-6.4	-30.7
COc1ccc(-c2cc3nc4n(c(=O)c3s2)CCCCC4)cc1	24.1	+	/	-1.7	-3.1
Oc1c(Cl)cccc1Cc1cc(Cl)cc(Cl)c1O	2.6	-2.3	3.5	11.9*	/
C[C@@H]1CN([C@@H](C)CO)C(=O)c2cc(-c3ccccc3F)cnc2O[C@H]1CN(C)C(=O)c1ccccn1	/	/	1.3	/	/
